From PubChem BioAssay
The source made the active and inactive calls. Unless noted, how the calls were made is not given here.

Key:
[1] = compound effects on lung adenocarcinoma cell viability – A549, calcein-AM fluorescence, 48 h, basal, profiling panel (AID 1162); details: higher = more signal; further: test concentration not given here
[2] = compound effects on differentiated 3T3-L1 adipocyte viability – cell-based, 3T3-L1 adipocytes, calcein-AM fluorescence, 48 h, basal, profiling panel (AID 1163); details: 3T3-L1 adipocytes viability, higher = more signal; further: test concentration not given here
[3] = compound effects on hepatocellular carcinoma cell viability – HepG2, calcein-AM fluorescence, 48 h, basal, profiling panel (AID 1164); details: higher = more signal; further: test concentration not given here
[4] = compound effects on multiple myeloma cell viability – MM1S, calcein-AM fluorescence, 48 h, basal, profiling panel (AID 1165); details: higher = more signal;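 further: viability of MM1S multiple myeloma cells under basal unstimulated conditions; test concentration not given here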
[5] = calcein-AM signal in unstimulated myeloma cells – cell-based, calcein-AM fluorescence, 48 h, PK04 Diversity Set, profiling panel (AID 1166); details: RPMI8226 myeloma viability, higher = more signal;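 further: cells grown under basal conditions without added stimulus; test concentration not given here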
[6] = JC-1 mitochondrial signal, unstimulated HepG2 cells – cell-based, JC-1 fluorescence, 24 h, 100 nL compound, profiling panel (AID 1167); details: HepG2 mitochondrial potential, higher = more signal; further: test concentration not given here
[7] = JC-1 mitochondrial signal, unstimulated adipocytes – cell-based, JC-1 fluorescence, 3T3-L1 adipocytes, 24 h, 100 nL compound, profiling panel (AID 1168); details: JC-1 mitochondrial fluorescence, higher = more signal, called active from +8 up or from −8 down; further: test concentration not given here
[8] = JC-1 mitochondrial signal, unstimulated myeloma cells – cell-based, JC-1 fluorescence, RPMI8226, 24 h, 100 nL compound, profiling panel (AID 1169); details: JC-1 mitochondrial potential fluorescence, higher = more signal; further: test concentration not given here
[9] = JC-1 mitochondrial signal, unstimulated MM1S myeloma – cell-based, JC-1 fluorescence, 24 h, 100 nL compound, profiling panel (AID 1170); details: MM1S mitochondrial potential, higher = more signal; further: test concentration not given here
[10] = resazurin metabolic signal in A549 cells – cell-based, resazurin fluorescence, 24 h, PK04 Diversity Set, profiling panel (AID 1171); details: A549 viability, higher = more signal, called active from +8 up or from −8 down; further: test concentration not given here
[11] = resazurin metabolic signal in HepG2 cells – cell-based, resazurin fluorescence, 24 h, PK04 Diversity Set, profiling panel (AID 1172); details: HepG2 viability, higher = more signal; further: test concentration not given here
[12] = budding yeast growth changes without added modifier – OD600, strain BY4716, 24 h, basal condition, primary screen (AID 1173); details: S. cerevisiae BY4716 growth, OD600, 24 h; higher = more signal, called active from +8 up or from −8 down
[13] = viability profiling in MM1S myeloma cells – cell-based, resazurin fluorescence, basal, 24 h, PK04 Diversity Set, profiling panel (AID 1174); details: higher = more signal, called active from +8 up or from −8 down; further: test concentration not given here
[14] = target: Dihydroorotate dehydrogenase (quinone), mitochondrial (Plasmodium falciparum (isolate 3D7)) (UniProt Q08210); experiment: inhibition of P. falciparum DHODH – biochemical, C-terminal His tag, absorbance 600 nm, primary screen (AID 1175); details: PfDHODH enzyme, DCIP absorbance 600 nm; higher = more signal, called active from +8 up or from −8 down;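 further: recombinant parasite enzyme with a five histidine tag at its C terminus; test concentration not given here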
[15] = inhibition of PAO1 biofilm formation – strain PAO1, LB-PBS medium, absorbance 600 nm, primary screen (AID 1176); further: test concentration not given here; details: P. aeruginosa PAO1 growth/biofilm, A600, 12 h; higher = more signal
[16] = growth modulation of vineyard yeast isolate – strain RM11-1a, OD600, basal, 24 h, primary screen (AID 1177);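 further: cultures grown under basal conditions with no added stressor; test concentration not given here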; details: S. cerevisiae RM11-1a growth, OD600, 24 h; higher = more signal, called active from +8 up or from −8 down
[17] = growth of efflux-deficient E. coli DRC39 – strain DRC39, OD650, 24 h, E. coli filamentation inducers, primary screen (AID 1178);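 further: growth measured as culture turbidity by optical density at 650 nm; test concentration not given here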; details: E. coli DRC39 acrAB, higher = more signal, called active from +8 up or from −8 down
[18] = growth of efflux-deficient E. coli DRC39 – strain DRC39, OD650, 48 h, E. coli filamentation inducers, primary screen (AID 1179);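 further: screen aims at cell division blockers that make cells filament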; details: E. coli DRC39 delta-acrAB growth, higher = more signal, called active from +8 up or from −8 down
[19] = viability profiling in RPMI8226 myeloma cells – cell-based, resazurin fluorescence, basal, 24 h, PK04 Diversity Set, profiling panel (AID 1180); details: higher = more signal;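 further: RPMI8826 multiple myeloma cell line at 5000 cells per well; test concentration not given here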
[20] = target: E3 ubiquitin-protein ligase XIAP (Homo sapiens) (UniProt P98170); experiment: small molecules binding XIAP protein – biophysical, small-molecule microarray, fluorescence 635 nm, primary screen (AID 1181); details: higher = more signal;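 further: score merges 667 nm emission and signal to noise over triplicate slides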
Sequence of E3 ubiquitin-protein ligase XIAP (Homo sapiens) (P98170 whole entry, looked up): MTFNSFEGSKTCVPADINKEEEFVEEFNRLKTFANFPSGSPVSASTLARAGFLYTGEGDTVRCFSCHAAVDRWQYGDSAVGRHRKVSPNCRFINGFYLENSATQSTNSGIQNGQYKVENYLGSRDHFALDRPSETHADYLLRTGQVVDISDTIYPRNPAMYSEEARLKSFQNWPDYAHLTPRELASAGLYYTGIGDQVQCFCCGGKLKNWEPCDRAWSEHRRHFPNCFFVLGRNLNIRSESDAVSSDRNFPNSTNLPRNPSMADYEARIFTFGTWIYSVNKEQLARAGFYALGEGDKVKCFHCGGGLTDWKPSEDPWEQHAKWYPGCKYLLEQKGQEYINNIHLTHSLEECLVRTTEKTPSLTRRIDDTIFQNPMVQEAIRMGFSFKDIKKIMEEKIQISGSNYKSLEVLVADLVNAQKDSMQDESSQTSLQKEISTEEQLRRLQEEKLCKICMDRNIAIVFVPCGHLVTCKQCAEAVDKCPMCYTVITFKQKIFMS

Sequence of Dihydroorotate dehydrogenase (quinone), mitochondrial (Plasmodium falciparum (isolate 3D7)) (Q08210 whole entry, looked up): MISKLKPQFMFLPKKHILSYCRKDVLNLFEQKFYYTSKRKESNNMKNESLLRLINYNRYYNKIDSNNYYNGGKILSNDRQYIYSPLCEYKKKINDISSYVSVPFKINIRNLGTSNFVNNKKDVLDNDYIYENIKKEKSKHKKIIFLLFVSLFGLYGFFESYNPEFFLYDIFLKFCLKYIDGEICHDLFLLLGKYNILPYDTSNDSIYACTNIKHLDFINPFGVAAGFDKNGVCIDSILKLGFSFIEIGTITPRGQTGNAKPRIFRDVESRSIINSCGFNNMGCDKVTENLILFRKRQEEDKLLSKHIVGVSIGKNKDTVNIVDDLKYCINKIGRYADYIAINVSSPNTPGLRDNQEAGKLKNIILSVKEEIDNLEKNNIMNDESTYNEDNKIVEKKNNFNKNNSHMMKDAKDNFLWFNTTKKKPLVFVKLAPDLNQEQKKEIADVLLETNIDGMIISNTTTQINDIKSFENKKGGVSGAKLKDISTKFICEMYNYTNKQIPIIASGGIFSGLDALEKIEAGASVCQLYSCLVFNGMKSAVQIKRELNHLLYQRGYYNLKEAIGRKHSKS

Row | SMILES | z-score [1] | z-score [2] | z-score [3] | z-score [4] | z-score [5] | z-score [6] | z-score [7] | z-score [8] | z-score [9] | z-score [10] | z-score [11] | z-score [12] | z-score [13] | composite z-score [14] | z-score [15] | z-score [16] | z-score [17] | z-score [18] | z-score [19] | composite z-score [20]
1 | O=C1CCCC(C2=CCCCC2=O)C1 (stereo not given) | -0.965 | -0.824 | -0.114 | 0.322 | 0.652 | 0.512 | -0.845 (inactive) | 0.987 | -0.857 | -0.684 (inactive) | -0.575 | 0.0749 (inactive) | -1.83 (inactive) | 0.153 (inactive) | 0.663 (inactive) | 0.541 (inactive) | 0.998 (inactive) | 0.524 (inactive) | -1.01 | 0.197
2 | O=C1OCCC=C1C(O)CCc1ccccc1 (stereo not given) | 0.0955 | -0.831 | -0.354 | -0.575 | 0.146 | -0.895 | -0.54 (inactive) | 0.0715 | -0.517 | -0.0147 (inactive) | 0.0362 | -0.567 (inactive) | -0.649 (inactive) | -0.0757 (inactive) | -0.564 (inactive) | -0.415 (inactive) | 0.258 (inactive) | 0.137 (inactive) | -0.573 | -0.202
3 | CC(C)=NO[C@H](C)c1cn([C@H](CO)Cc2ccccc2)nn1 | 0.373 | 0.232 | -0.121 | -0.0735 | -0.33 | -0.312 | -0.41 (inactive) | 0.155 | 1.11 | 0.268 (inactive) | 0.0622 | -0.489 (inactive) | -0.11 (inactive) | -0.784 (inactive) | 0.204 (inactive) | -0.493 (inactive) | 0.517 (inactive) | -1.91 (inactive) | 0.672 | -0.0538
4 | CCCCC#C[C@@H]1C=C[C@H](Oc2ccc(C(=O)OC)cc2)[C@@H](COC(=O)OCC)O1 | -1.07 | 0.416 | -3.26 | -3.56 | -3.46 | -0.918 | 0.281 (inactive) | -0.614 | -1.95 | 0.313 (inactive) | 0.257 | -4.46 (inactive) | -1.6 (inactive) | -0.189 (inactive) | 0.472 (inactive) | -0.37 (inactive) | -0.301 (inactive) | -0.0901 (inactive) | -1.08 | -0.194
5 | C#CCCCON=C1C[C@@H](O)[C@@H](O)[C@@H]2[C@@H]3C(=O)N(Cc4ccccc4)C(=O)[C@@H]3CC[C@@H]12 | 0.307 | -0.198 | -0.732 | -0.488 | 0.199 | 0.793 | 0.89 (inactive) | -0.323 | -0.467 | 0.37 (inactive) | 0.71 | -0.878 (inactive) | 0.736 (inactive) | -1.23 (inactive) | -0.601 (inactive) | -0.0952 (inactive) | 0.777 (inactive) | 1.2 (inactive) | 0.886 | -0.267
6 | COC(=O)CC=C[C@H](C)[C@@H](OCc1cccc(Br)c1)[C@@H](C)[C@H](OC)C1CCCCC1 | 0.836 | 0.128 | 1.21 | -2.16 | -0.474 | 0.918 | 0.831 (inactive) | 0.00209 | -0.324 | 0.0303 (inactive) | -0.363 | -0.949 (inactive) | 0.0742 (inactive) | -0.498 (inactive) | -1.16 (inactive) | 0.161 (inactive) | 0.474 (inactive) | -0.596 (inactive) | -0.171 | -0.318
7 | CC(C)(C)N1C(=O)[C@H]2[C@H]3[C@H](O)[C@H](O)CC(=NO[C@@H]4O[C@H](CO)[C@@H](O)[C@H](O)[C@H]4O)[C@H]3CC[C@H]2C1=O | -2.09 | 1.08 | -2.16 | -2.93 | -3.96 | -1.68 | -1.81 (inactive) | -0.344 | -0.447 | -0.817 (inactive) | -0.849 | -1.3 (inactive) | -0.623 (inactive) | -0.982 (inactive) | 1.15 (inactive) | 0.339 (inactive) | -0.341 (inactive) | -1.45 (inactive) | -0.817 | -0.142
8 | CC[C@@H](c1ccccc1)n1c(=O)n2n(c1=O)[C@H]1[C@H](O)[C@@H]3O[C@@H]3C(=NOC[C@@H](O)COCc3ccco3)[C@H]1CC2 | -0.335 | -0.193 | -0.378 | -0.0533 | -0.736 | -1.44 | -0.368 (inactive) | -0.465 | 0.432 | 0.0367 (inactive) | -0.466 | 0.626 (inactive) | -0.617 (inactive) | -0.337 (inactive) | -0.613 (inactive) | -1.11 (inactive) | 0.243 (inactive) | 0.047 (inactive) | -0.257 | -0.117
9 | CO[C@H](C1CCCCC1)[C@H](C)C=CCC(=O)OCCCc1ccccc1 | 0.19 | -0.518 | -0.0782 | -0.237 | 0.182 | 0.639 | -0.249 (inactive) | 0.773 | -0.199 | 0.301 (inactive) | 0.159 | 0.878 (inactive) | 0.227 (inactive) | 0.503 (inactive) | -0.315 (inactive) | 1.63 (inactive) | -0.778 (inactive) | -0.417 (inactive) | -0.0411 | -0.193
